# Laboratory results taken from PubChem BioAssay (NCATS).
# Inconclusive results are not listed. Activity calls are given as the source filed them. Unless noted, no rule for the calls is given here.
# Assays:
# [1] = qHTS profiling for inhibitors of Plasmodium falciparum (DD2) proliferation (AID 743323); conditions: lower = more inhibition; at 28.7 µM (top of the series)
# How it was run: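 P. falciparum Dd2-infected erythrocytes (0.3% parasitemia, 2.5% hematocrit) exposed 72 h at 37 C, 5% CO2. Lysis with SYBR Green, overnight at room temperature, fluorescence 485/535 nm; normalized to 0.29 uM artemisinin and DMSO.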
# [2] = qHTS profiling for inhibitors of Plasmodium falciparum (HB3) proliferation (AID 743324; active = well fitted curve in the direction sought with a large enough effect; an effect the other way counts as inactive or inconclusive;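 also: 100% = DMSO vehicle wells and 0% = artemisinin-treated control wells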); conditions: Plasmodium falciparum HB3 blood-stage proliferation; at 28.7 µM (top of the series)
# How it was run: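 SYBR Green fluorescence (485 ex/535 em) of lysed cultures, incubated overnight at room temperature in the dark, quantifies parasite DNA. Infected erythrocytes at 0.3% parasitemia and 2.5% hematocrit were exposed 72 h; values normalized to DMSO and 0.29 uM artemisinin controls.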
# [3] = qHTS profiling of the MIPE4 collection as inhibitors of Plasmodium falciparum (3D7) proliferation (AID 743344);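 also: scaled between DMSO vehicle wells and 0.29 µM artemisinin as full inhibition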; conditions: P. falciparum 3D7 in erythrocytes, SYBR Green DNA fluorescence, 72 h; at 28.5 µM (top of the series) unless noted
# How it was run: (§1)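 Parasite DNA was quantified by SYBR Green I fluorescence (ex 485, em 535 nm) after overnight lysis in saponin/Triton buffer at room temperature. Cultures at 0.3% parasitemia and 2.5% hematocrit were first exposed to compound for 72 h at 37 C; signals were normalised to artemisinin (0.29 uM) and vehicle wells.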
# [4] = qHTS profiling of the MIPE4 collection as inhibitors of Plasmodium falciparum (DD2) proliferation (Rep 2) (AID 743346); conditions: P. falciparum Dd2 in erythrocytes, SYBR Green DNA, 72 h; at 28.5 µM (top of the series) unless noted
# How it was run: as §1
# [5] = qHTS profiling of the MIPE4 collection as inhibitors of Plasmodium falciparum (HB3) proliferation (AID 743347);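 also: plate controls were DMSO vehicle wells for no effect and artemisinin wells for full effect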; conditions: P. falciparum HB3 in erythrocytes, SYBR Green DNA, 72 h; at 28.5 µM (top of the series) unless noted
# How it was run: as §1
# [6] = High-throughput drug toxicity screening in the BPDCN cell line Gen2.2 (AID 1224824); conditions: Gen2.2 BPDCN cells; at 45.8 µM (top of the series) unless noted;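 also: cells exposed to compounds for 48 h before reading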
# How it was run: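 Gen2.2, 500 cells/well, phenol red-free RPMI/10% FBS/Pen-Strep; 48 h cpd, 37 °C/5% CO2; CTG lum, 15 min RT. Norm: DMSO = 100%, bortezomib 9.2 uM final = 0%.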
# [7] = High-throughput drug toxicity screening in the BPDCN cell line Cal-1 (AID 1224825); conditions: Cal-1 BPDCN cell viability, qHTS; at 45.8 µM (top of the series) unless noted
# How it was run: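 CellTiter-Glo luminescence after 48 h compound exposure; percent activity scaled with DMSO as 100% and bortezomib (9.2 uM final) as 0%. Cal-1 cells seeded at 500/well in RPMI, 10% FBS, no phenol red.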
# [8] = qHTS assay for measurement of the activity of small molecule inhibitors on Zika virus induced Caspase-3 activity in human iPSC derived neural progenitor cells (hNPCs) (AID 1224857; active = well fitted curve in the direction sought with a large enough effect; an effect the other way counts as inactive or inconclusive; also: % of control where 0% means no effect; nearly all actives have a fitted effect of over 65% in size)
# How it was run: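 In medium with heparin 2 ug/ml and cyclopamine 2 uM, hNPCs (350 cells/well) received compound for one hour and then Zika virus at 2 FFU/cell; caspase activity was measured by Caspase-Glo 3/7 luminescence 6 h post-infection.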
# [9] = qHTS profiling of the MIPE4 collection as inhibitors of Plasmodium falciparum (DD2) proliferation (AID 743345); conditions: P. falciparum Dd2 in erythrocytes, SYBR Green DNA, 72 h; at 28.5 µM (top of the series) unless noted
# How it was run: as §1
# [10] = qHTS profiling for inhibitors of Plasmodium falciparum (3D7) proliferation (AID 743322);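 also: infected erythrocytes exposed to compound for 72 h before lysis; 100% = DMSO vehicle wells and 0% = 0.29 µM artemisinin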; conditions: P. falciparum 3D7 proliferation; at 28.7 µM (top of the series)
# How it was run: as §1
SMILES,"activity, percent of control [1]","remaining proliferation (% of control), lower = more inhibition [2]","parasite growth, % of DMSO control [3]","parasite growth, % of control (lower = inhibition) [4]","growth, % of control [5]","cell viability, % of control (lower = more cytotoxic) [6]",viability (% of control) [7],Potency [8],"parasite growth remaining, % of DMSO control (lower = more inhibition) [9]",remaining parasite growth % (stronger effect = lower value) [10]
CCC[C@H](NC(=O)C(C#N)=Cc1cccc(Br)n1)c1ccccc1,23.2%,14.8%,11.6%,17.5%,4.55%,15.9%,4.33%,inactive,,
O=C(CCCCCCNC(=O)c1cnc(N(c2ccccc2)c2ccccc2)nc1)NO,,,5.31%,7.25%,11%,5.14%,3.58%,inactive,7.75%,
CCS(=O)(=O)c1cccc(-c2cc(C(=O)NC3CCN(C)CC3)c(C)c3[nH]c4ncc(C)cc4c23)c1,,,5.84%,15.1%,7.05%,7.25%,2.47%,inactive,9.76%,
COc1cccc(Nc2c(C(N)=O)cnc3c(C)cc(S(=O)(=O)c4cccc(C(=O)N(C)C)c4)cc23)c1,,,37.9% [at 9.64 µM],40% [at 9.64 µM],90% [at 9.64 µM],216% [at 23.2 µM],108% [at 23.2 µM],inactive,90.5% [at 9.64 µM],
Cc1cc(Nc2cc(CN3CCOCC3)c3nc(C)c(Cc4ccc(Cl)cc4F)n3n2)n[nH]1,,,6.44%,12.5%,5.44%,4.25%,2.99%,inactive,7.86%,
C=C1C(=CC=C2CCC[C@]3(C)[C@@H]([C@H](C)C=C[C@H](C)C(C)C)CC[C@@H]23)C[C@@H](O)C[C@@H]1O,102%,92.2%,6.24%,7.88%,9.22%,104%,5.8%,inactive,,88.6%
COC(=O)C1=C(C)NC(C)=C(C(=O)OCCN2CCN(C(c3ccccc3)c3ccccc3)CC2)C1c1cccc([N+](=O)[O-])c1 (stereo not given),,,19.8%,43.1%,18.9%,126%,108%,inactive,,
COc1ccc2c(OCc3nnc4ccc(-c5ccccc5)nn34)ccnc2c1,,,53.1%,67%,59.2%,170%,105%,inactive,97.5%,
CC(C)c1nn(-c2c(Cl)cccc2Cl)c2nc(Cc3ccc(OCCO)cc3)[nH]c(=O)c12,,,20.8%,27.3%,21.7%,3.64%,2.52%,inactive,62%,
CC(C)c1cnn2c(NCc3ccccc3)cc(N[C@@H](CO)[C@H](O)CO)nc12,,,,21.4%,14.5%,3.01%,0.824%,inactive,61.8%,
CCN(CC)CCNC(=O)c1ccc2nc(-c3ccccc3)c(-c3ccc(CN4CCC(n5c(=O)[nH]c6ccccc65)CC4)cc3)nc2c1,,,4.56%,19.4%,8.22%,1.68%,0.965%,inactive,5.78%,
COc1ccc(F)c(F)c1C(=O)c1cnc(NC2CCN(S(C)(=O)=O)CC2)nc1N,,,27.7%,26%,37.7%,2.27%,2%,inactive,60.1%,
Cc1nc(N)ncc1-c1nc(N2CCOCC2)c2sc(C(C)(C)O)cc2n1,,,5.28%,7.48%,1.99%,38.1%,14%,inactive,,
CN(C1CCc2c(c3ccccc3n2CC(=O)O)C1)S(=O)(=O)c1ccc(F)cc1 (stereo not given),,,15.9%,19%,19.9%,243%,39.5%,inactive,93.1%,
CN(C)c1nc(Cc2ccc(NC(=O)c3ccc4ccccc4c3)cc2)nc(Cl)c1CC(=O)O,,,59.8%,42.6%,85.9%,90.6%,113%,inactive,,
CCn1cc(-c2ccnc3[nH]c(-c4cccc(CN(C)C)c4)cc23)c(-c2ccc(NC(=O)N(C)C)cc2)n1,,,5%,9.35%,5.95%,3.65%,2.71%,inactive,8.23%,
O=C(CCCCCCC(=O)Nc1ccc([C@H]2O[C@@H](CSc3nc(-c4ccccc4)c(-c4ccccc4)o3)C[C@@H](c3ccc(CO)cc3)O2)cc1)NO,,,5.18%,7.19%,6.35%,9.13%,4.48%,inactive,6.85%,
Nc1ncnc2c1c(-c1cnc3[nH]ccc3c1)nn2C1CCCC1,,,6.52%,8.28%,2.85%,7.53%,3.58%,inactive,8.6%,
CC[C@@]1(O)C(=O)OCc2c1cc1n(c2=O)Cc2cc3cc(O)ccc3nc2-1,,,13.5%,16.8%,5.75%,4.43%,3.68%,inactive,12.6%,
O=C(O)C1(Cc2cccc(Nc3nccs3)n2)CCC(Oc2cccc(Cl)c2F)CC1 (stereo not given),,,63.9%,59.5%,92%,88.8%,33.8%,inactive,,
CC[C@H]1CN2CCc3cc(OC)c(OC)cc3[C@H]2C[C@@H]1C[C@@H]1NCCc2cc(OC)c(OC)cc21,,,4.96%,7.29%,3.29%,8.8%,6.78%,inactive,6.45%,
